In the library only some 27% were active in any assay of this set; here they are far more common.
CYP2C19 inh: inhibitors of human CYP2C19; P33261; CYP2C19 Supersomes, luciferin-H EGE luminescence, 30 min; inhibition, % at 5 µM; 21% of 96,000 active;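 active means CYP2C19 inhibition above a set limit at 5 µM in the primary screen, cut at about 50% in these data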;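 further: plate controls were negative control wells for no effect and 2.5 mM tranylcypromine positive control for full effect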
Target sequence (P33261 whole entry, looked up): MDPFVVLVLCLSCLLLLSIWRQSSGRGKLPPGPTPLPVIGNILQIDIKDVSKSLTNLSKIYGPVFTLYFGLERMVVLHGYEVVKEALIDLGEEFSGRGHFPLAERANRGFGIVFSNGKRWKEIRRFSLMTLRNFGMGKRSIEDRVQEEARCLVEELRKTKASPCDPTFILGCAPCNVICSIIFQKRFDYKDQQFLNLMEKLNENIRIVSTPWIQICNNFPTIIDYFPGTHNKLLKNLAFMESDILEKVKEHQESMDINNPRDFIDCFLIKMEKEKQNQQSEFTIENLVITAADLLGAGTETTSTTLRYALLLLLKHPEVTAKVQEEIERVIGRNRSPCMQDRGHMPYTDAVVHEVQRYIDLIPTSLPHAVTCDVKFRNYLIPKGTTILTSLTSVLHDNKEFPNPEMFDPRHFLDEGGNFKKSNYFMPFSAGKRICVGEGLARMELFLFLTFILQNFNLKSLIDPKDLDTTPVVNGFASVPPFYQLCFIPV
CYP2C9 inh: inhibitors of human CYP2C9 | CYP2C9 Supersomes, luciferin-H conversion, luminescence | inhibition, % at 5 µM | 20% of 96,000 active | AID 777;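 active means blocking of liver enzyme CYP2C9 beyond about 50% at 5 µM, limit read from the data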
CYP2C9 act: CYP2C9 (human) activation; P11712; recombinant CYP2C9, luciferin-H conversion, luminescence; stronger effect = higher value; factor 1 = untreated enzyme, 0 = blocked; activation factor at 5 µM; 1.4% of 96,000 active; AID 1024;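 active means activation factor of 2 or more for CYP2C9 at a 5 µM dose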;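 further: 0 = sulfaphenazole-blocked wells and 1 = vehicle-only wells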
sEH inhibitor: soluble epoxide hydrolase (human) inhibition; recombinant human sEH enzymatic activity assay; inhibition, % at 2 µM; 0.34% of 91,000 active; AID 707; in the data active means inhibition above about 80%
CYP2C19 activ: activators of human cytochrome P450 2C19 | P33261 | recombinant CYP2C19, luciferin-H EGE luminescence; stronger effect = higher value; 0 = fully inhibited enzyme, 1 = untreated enzyme | activation factor at 5 µM | 96,000 tested, under 10 active;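 active means activation factor of at least 2 at 5 µM in the primary screen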;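 further: 0 = wells with 2.5 mM tranylcypromine and 1 = vehicle-only wells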
sEH activator: soluble epoxide hydrolase (human) activation; P34913; purified human sEH enzymatic activity, activator screen; activation, % at 2 µM; 0.04% of 91,000 active; in the data active means activation above about 37%
Active calls of the source: *; / = no result given.

SMILES	CYP2C19 inh	CYP2C9 inh	CYP2C9 act	sEH inhibitor	CYP2C19 activ	sEH activator
Cc1onc(-c2ccccc2Cl)c1-c1nc(-c2ccccn2)no1	32	97*	0	8	0.7	-9
CCOc1cc(-c2cc(-c3ccccc3)nc(N)c2C#N)ccc1O	52*	54*	0.5	-8	0.5	2
CCN(CC)c1ncc(C)c(=O)[nH]1	-2	-7	1.1	/	1	/
Cc1ccc(S(=O)(=O)/N=C(/NC(=S)Nc2ccccc2)c2ccccc2)cc1	25	44	0.6	0	0.8	3
CCn1nc(-c2ccccc2)c2nc3ccccc3nc21	12	19	0.8	0	0.9	-2
CC(=O)Nc1ccccc1C(=O)C(=O)Nc1cccc(F)c1	/	/	/	-43	/	39*
O=C(CSc1nnc(C2COc3ccccc3O2)o1)N1CCCCC1 (stereo not drawn)	17	-20	1.2	/	0.8	/
c1ccc(Cc2ccc(OCCn3cncn3)cc2)cc1	97*	98*	0	10	0	-12
O=S(=O)(NCCc1csc(-c2cccnc2)n1)c1cccs1	94*	66*	0.3	4	0.1	-5
Cc1onc(-c2c(F)cccc2Cl)c1C(=O)Nc1nc2ccccc2[nH]1	57*	93*	0.1	1	0.4	2
CCOC(=O)C1=C(CC)NC2=C(C(=O)CCC2)C1c1ccc(OC)c(OC)c1 (stereo not drawn)	50*	2	1	-8	0.5	10
CCOC(=O)C1=C(N)Oc2cc(C)oc(=O)c2C1c1cccnc1 (stereo not drawn)	60*	63*	0.4	-2	0.4	0
Oc1ccccc1C1=Nc2ncnn2C(c2ccccc2)C1 (stereo not drawn)	54*	48	0.5	/	0.5	/
O=C(NCCc1ccccc1)C(=O)NCC1CCCO1 (stereo not drawn)	12	6	0.9	-3	0.9	4
CCC1CCCCN1C(=O)CSc1nc2ccsc2c(=O)n1Cc1ccccc1 (stereo not drawn)	50*	70*	0.3	0	0.5	-2
CCOC(=O)c1ccc(NC(=O)CCc2nc(-c3ccc(Cl)cc3)no2)cc1	-10	8	0.9	6	1.1	-7
COc1ccc(C(=O)Nn2cnc3scc(-c4cccs4)c3c2=O)c(O)c1	/	/	/	8	/	-7
CO/N=C/c1ccc(Sc2ccccc2)c([N+](=O)[O-])c1	16	74*	0.3	11	0.8	-10
CCCCCn1c(C(Cc2ccccc2)NC(=O)COC)nc2ccccc21 (stereo not drawn)	63*	42	0.6	17	0.4	-15
CCCN1C2=C(C(=O)CCC2)C(c2ccc(F)cc2)C2=C1c1ccccc1C2=O (stereo not drawn)	/	/	/	2	/	0
Cc1ccc(-c2nnc3n2N=C(c2ccccc2Br)CS3)cc1	41	43	0.6	10	0.6	-12
Cc1ccsc1C(=O)OCc1csc(-c2ccccc2)n1	6	-6	1.1	15	0.9	-14
C=CCSc1nnc(NC(=O)c2cccc(S(=O)(=O)N3CCOCC3)c2)s1	-12	9	0.9	16	1.1	-18
Clc1ccc2nc(N3CCCCC3)[nH]c2c1	36	16	0.8	25	0.6	-23
COc1ccc(S(=O)(=O)N2CCC(C(=O)NCc3ccccn3)CC2)cc1C	24	-130	2.3*	-4	0.8	6
SMILES	CYP2C19 inh	CYP2C9 inh	CYP2C9 act	sEH inhibitor	CYP2C19 activ	sEH activator
CCOC(=O)c1sc(NC(=O)CSc2nncs2)c(C(=O)OCC)c1C	2	10	0.9	/	1	/
Cc1c(Cl)c(C(=O)NNC(=S)NCc2ccco2)nn1C	/	/	/	5	/	-2
CCc1ccc(NC(=O)CSc2nnc(Cc3cccn3C)n2-c2ccc(OC)cc2)cc1	52*	85*	0.1	10	0.5	-10
Cc1cccc2c1N1C(=O)c3c(C(=O)O)cccc3C1CC2C (stereo not drawn)	/	/	/	6	/	-4
CCOc1ccccc1NC(=O)CSc1c(C)n[nH]c1C	-2	-31	1.3	-4	1	7
O=C(CSc1nnc(COc2ccccc2)n1Cc1ccco1)NCc1ccco1	58*	78*	0.2	1	0.4	1
COc1cccc(C(=O)Nc2ccc(F)c(F)c2F)c1	54*	13	0.9	8	0.5	-4
CCCC(=O)Nc1ccc(C(=O)/C=C/c2ccc(SC)cc2)cc1	50*	73*	0.3	6	0.5	-4
Cc1nn(-c2cc(N3CCOCC3)ccc2[N+](=O)[O-])c(=O)c2ccccc12	-5	20	0.8	8	1	-10
Cn1cc(Cl)c(C(=O)Nc2nc3ccccc3s2)n1	54*	-6	1.1	-7	0.5	5
CCOc1ccc(/C=N/NC(=O)c2ccc(Cn3cc([N+](=O)[O-])cn3)o2)cc1	6	59*	0.4	58	0.9	-57
CCOC(=O)Nc1ccc2c(c1)Nc1ccccc1S2	0	15	0.9	/	1	/
C=CCN1CC(c2nc3ccccc3n2CCOc2ccccc2)CC1=O (stereo not drawn)	60*	73*	0.3	-6	0.4	7
Cc1c(NC(=O)CCC(=O)N2CCCCC2)c(=O)n(-c2ccccc2)n1C	5	10	0.9	-10	1	8
CCOC(=O)C1CCCCN1Cc1cccc(OC)c1OC (stereo not drawn)	30	27	0.7	-18	0.7	18
C/C(=N/NS(=O)(=O)c1ccc(Cl)cc1)c1cccc(NC(=O)c2ccc(Cl)cc2Cl)c1	75*	97*	0	-3	0.3	4
CCOc1ccc(OCCOCCN2CCc3ccccc3C2)cc1	17	4	1	6	0.8	-4
CCc1ccc(N=CC23c4ccccc4C(c4ccccc42)C2C(=O)N(c4ccc(OC)cc4)C(=O)C23)cc1 (stereo not drawn)	29	3	1	2	0.7	-4
CCN1CCN(c2ncc(C(=O)Nc3cc(Cl)ccc3OC)c3ccccc23)CC1	15	-66	1.7	/	0.8	/
O=C(Nc1ccc(F)cc1)C1CCCN(S(=O)(=O)c2cccc3cccnc23)C1 (stereo not drawn)	68*	-74	1.7	/	0.3	/
C=CCOc1c(Cl)cc(C2NC(=O)NC(C)=C2C(=O)OC)cc1Cl (stereo not drawn)	57*	37	0.6	21	0.4	-18
Cc1nonc1NC(=O)CSc1ccc(-c2ccccc2)nn1	50	64*	0.4	-17	0.5	17
O=C(NCCCN1CCOCC1)C1CCC(=O)N1C1CCCCC1 (stereo not drawn)	21	-4	1	1	0.8	2
COC(=O)C12CC3CC(C1)CC(n1cnc(Cl)n1)(C3)C2	/	/	/	5	/	-3

Source: PubChem BioAssay
